Test results reported in PubChem BioAssay AID1441 (NMMLSC, 2008).
Out of some 220,000 compounds screened, about 830 (0.38%) were called active. What follows is part of a selection rich in actives, with near analogues and random picks from the rest. Unmarked numbers belong to inactive results. The rule behind the calls is not given here.

The compounds below were run against Regulator of G-protein signaling 16 (Homo sapiens) + Guanine nucleotide-binding protein G(o) subunit alpha (Homo sapiens) (UniProt O15492+P09471) (assay: RGS16-Galphao interaction inhibitors and enhancers – biochemical, human proteins, multiplexed bead flow cytometry, primary screen (AID 1441;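 note: Galphao activated by GDP with aluminum fluoride before binding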)). Conditions: bead-based flow cytometry RGS16-Galphao binding, fluorescence; at 10 µM; actives lie on both sides.
Sequence of Regulator of G-protein signaling 16 (Homo sapiens) + Guanine nucleotide-binding protein G(o) subunit alpha (Homo sapiens) (O15492 whole entry, looked up): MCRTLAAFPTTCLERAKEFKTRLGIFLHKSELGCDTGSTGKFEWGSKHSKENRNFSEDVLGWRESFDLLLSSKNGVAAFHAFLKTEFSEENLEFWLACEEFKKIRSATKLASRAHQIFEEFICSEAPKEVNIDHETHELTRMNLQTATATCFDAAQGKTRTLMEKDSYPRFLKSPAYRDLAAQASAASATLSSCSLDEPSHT
Sequence of Regulator of G-protein signaling 16 (Homo sapiens) + Guanine nucleotide-binding protein G(o) subunit alpha (Homo sapiens) (P09471 whole entry, looked up): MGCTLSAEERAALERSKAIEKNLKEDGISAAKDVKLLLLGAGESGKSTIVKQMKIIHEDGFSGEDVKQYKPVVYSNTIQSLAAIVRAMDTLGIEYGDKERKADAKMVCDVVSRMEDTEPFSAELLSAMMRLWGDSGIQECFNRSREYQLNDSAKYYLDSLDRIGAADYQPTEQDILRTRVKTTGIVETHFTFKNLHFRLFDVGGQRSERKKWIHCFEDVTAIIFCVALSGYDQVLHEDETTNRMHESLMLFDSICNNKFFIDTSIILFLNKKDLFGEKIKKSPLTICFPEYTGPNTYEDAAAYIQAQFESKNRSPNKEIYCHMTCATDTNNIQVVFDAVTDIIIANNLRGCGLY

Going from `COCCCN1C(=O)C(=O)/C(=C(/O)c2ccc3c(c2)CC(C)O3)C1c1cccnc1` (centres undefined) to `COc1ccc(/C(O)=C2\C(=O)C(=O)N(Cc3ccco3)C2c2ccc(OC)cc2OC)cc1` (centres undefined), the binding response (% of control) rises from 68.3% to 97.2%.

Going from `CC(=O)Nc1ccc(OCCC[n+]2cccc(C(=O)[O-])c2)cc1` to `Cc1ccc(OCCCn2c(=O)oc3ccccc32)cc1`, the binding response (% of control) rises from 97.8% to 106%.

Compared with `O=C(NCc1ccccc1)c1ccc(CNc2c(N3CCCC3)c(=O)c2=O)cc1`, `O=C(Cn1cnc2cc([N+](=O)[O-])ccc2c1=O)NC(=O)NCc1ccccc1` is higher in binding response (% of control): 102% for the first, 112% for the second.

First: COc1ccc(Br)cc1/C=N/Nc1ccc(Cl)c(C(=O)O)c1
Second: COc1ccc(CCNC(=O)C(=O)Nc2ccc3nc4n(c(=O)c3c2)CCCCC4)cc1OC
The binding response (% of control) of the first is lower: 103% for the first, 105% for the second.

Compared with `Nc1c(N(CCO)C(=O)C2CCCCC2)c(=O)[nH]c(=O)n1Cc1ccccc1`, `Cc1nn(-c2ccccc2)c(C)c1C(=O)OCC(=O)NC(=O)NC1CCCCC1` is higher in binding response (% of control): 86.5% for the first, 98.5% for the second.

Compared with `O=C(CSc1nnc(-c2cccs2)n1Cc1ccccc1)N1CCc2ccccc2C1`, `O=C(COc1ccccc1)N1CCc2ccccc2C1` is higher in binding response (% of control): 101% for the first, 102% for the second.

Compared with `O=S(=O)(c1ccccc1)N(CC(O)CN1CCCCC1)c1ccccc1` (centres undefined), `Cc1ccc(N(CC(O)CN2CCCC2)S(=O)(=O)c2ccccc2)cc1` (centres undefined) is higher in binding response (% of control): 96.4% for the first, 100% for the second.

First: CCN(CC(=O)Nc1ccc(Cl)c(S(=O)(=O)N(C)C)c1)Cc1nc2ccccc2c(=O)[nH]1
Second: COc1ccc(S(=O)(=O)N(C)C)cc1NC(=O)CSc1ncccn1
The binding response (% of control) of the first is higher: 107% for the first, 101% for the second.

Compared with `CCOC(=O)CSc1nc(C)c(Oc2ccc(Cl)cc2Cl)c(=O)[nH]1`, `Cc1cc(NC(=O)COc2ccc(Cl)cc2Cl)n(CCC#N)n1` is lower in binding response (% of control): 101% for the first, 93.4% for the second.

First: COc1ccc(C(=O)C[n+]2ccc(N)c(C)c2C)cc1
Second: Cc1ccc(OC(=O)c2c(C)nn(-c3ccccc3)c2C)cc1
The binding response (% of control) of the first is higher: 99.8% for the first, 96.3% for the second.

Compared with `CCOC(=O)c1c(CC(C)C)csc1/N=C/C1=C(O)CCCC1=O`, `CCOC(=O)C1=C(C)NC(=O)N(C(C)=O)C1c1ccc(Cl)cc1` (centres undefined) is higher in binding response (% of control): 103% for the first, 109% for the second.

Going from `CCN1CCN(C(=O)/C=C\C(=O)O)CC1` to `CCN1CCN(C(=O)CCN2C(=O)c3ccccc3C2=O)CC1`, the binding response (% of control) falls from 101% to 93.9%.

First: CN1CCN(C(=O)C2C3C=CC(C3)C2C(=O)O)CC1 (centres undefined)
Second: CC(=O)N(CN1C(=O)C2C3C=CC(C3)C2C1=O)c1cccc(Cl)c1 (centres undefined)
The binding response (% of control) of the first is lower: 102% for the first, 104% for the second.

Going from `COC(=O)C(C(=O)Nc1cccc(C)n1)C1CCCCCC1` (centres undefined) to `COc1ccccc1N(C)S(=O)(=O)c1ccc(C(=O)NC2CCCCCC2)cc1`, the binding response (% of control) falls from 103% to 102%.

Compared with `CCCc1cc(=S)n2c([nH]c3ccccc32)c1C#N`, `CCCn1cc(SCC(N)=O)c2ccccc21` is lower in binding response (% of control): 97.3% for the first, 85.2% for the second.

Going from `CSc1sc(C(=O)NNC(=O)c2ccc(Cl)cc2)c2c1C=CCC2` to `O=C(Nc1ccc(Cl)cc1)/C(=C1\CCCN1)[N+](=O)[O-]`, the binding response (% of control) rises from 92.2% to 97.8%.

First: O=C(O)c1ccccc1C(=O)Nc1ccccc1[N+](=O)[O-]
Second: O=C(O)C#Cc1cccc2ccccc12
The binding response (% of control) of the first is lower: 96.6% for the first, 103% for the second.

First: O=C(Cc1c[nH]c2ccccc12)OCCOC(=O)Cc1c[nH]c2ccccc12
Second: NC(=O)CC(NC(=O)Cc1cccc2ccccc12)c1ccc(NCc2cc(F)ccc2F)c([N+](=O)[O-])c1 (centres undefined)
The binding response (% of control) of the first is lower: 97.3% for the first, 100% for the second.

Compared with `Oc1ccc2ccccc2c1N=Nc1nccs1`, `Clc1ccc2nc(CSc3ccccc3)cn2c1` is higher in binding response (% of control): 99.9% for the first, 169% for the second.

Going from `Cc1noc(C)c1S(=O)(=O)Nc1cc(C(F)(F)F)ccc1N1CCOCC1` to `CC(C)CC(=O)Nc1cc(C(F)(F)F)ccc1N1CCOCC1`, the binding response (% of control) rises from 98% to 101%.

First: Cc1cc(C)cc(C(=O)N2CCN=C2SCc2ccc([N+](=O)[O-])cc2)c1
Second: COC(=O)c1c(C)[nH]c(C)c1-c1ccc([N+](=O)[O-])cc1
The binding response (% of control) of the first is higher: 96.2% for the first, 85.3% for the second.

Compared with `O=C(Nc1ccc2cn[nH]c2c1)c1ccc(S(=O)(=O)N2CCOCC2)cc1`, `CC(C)(CNC(=O)c1ccc(Cl)c(S(=O)(=O)N2CCc3ccccc3C2)c1)N1CCOCC1` is higher in binding response (% of control): 92.3% for the first, 96.9% for the second.

First: Cc1cc(F)ccc1S(=O)(=O)Nc1ncnc2scc(-c3ccc(F)cc3)c12
Second: COc1ccc(CCNC(=O)c2ccc(CS(=O)(=O)c3ccc(Br)cc3)o2)cc1OC
The binding response (% of control) of the first is lower: 95.8% for the first, 107% for the second.

Compared with `CCOc1cc(CNCc2ccccn2)ccc1OCC(=O)NC(C)(C)C`, `CC(C)(C)NC(=O)COC(=O)c1cc(Cl)ccc1[N+](=O)[O-]` is lower in binding response (% of control): 103% for the first, 100% for the second.

Compared with `CC(Sc1nnc2c(n1)C1CCC2(C)C1(C)C)C(=O)Nc1ccccc1` (centres undefined), `CC(C)(C)C1CCC(=NNC(=O)c2cc(-c3ccccc3)n[nH]2)CC1` (centres undefined) is lower in binding response (% of control): 102% for the first, 85.9% for the second.

Going from `O=C(Nc1nc2c(F)cc(F)cc2s1)C1COc2ccccc2O1` (centres undefined) to `NC(=O)c1c(Nc2nc3c(F)cccc3s2)sc2c1CCCC2`, the binding response (% of control) falls from 99.5% to 95%.

First: COc1cc(C(=O)Nc2cc(C(F)(F)F)ccc2-n2cncn2)cc(OC)c1OC
Second: COc1cc(/C=C/C(=O)N2c3ccccc3Sc3ccc(C(F)(F)F)cc32)cc(OC)c1OC
The binding response (% of control) of the first is higher: 98.2% for the first, 97% for the second.

Compared with `CC(=O)N1N=C(c2ccncc2)OC1(Cc1ccccc1)Cc1ccccc1`, `O=C(CSc1cccc[n+]1[O-])c1ccc(-c2ccccc2)cc1` is higher in binding response (% of control): 96.5% for the first, 104% for the second.

First: N#Cc1c(N2CCCCC2)nc(N)c2c(N)nc(SCC(=O)O)cc12
Second: O=C(CN1CCCCCC1)N1c2ccccc2Sc2ccc(C(F)(F)F)cc21
The binding response (% of control) of the first is higher: 114% for the first, 81.4% for the second.

First: Cc1nn(-c2ccccc2)c(=O)c2noc(C)c12
Second: CN1C=CC=C/C1=C1\SC(=S)N(Cc2ccccc2)C1=O
The binding response (% of control) of the first is higher: 102% for the first, 100% for the second.

First: CCC(C)NC(=O)C1c2ccccc2Oc2ccccc21 (centres undefined)
Second: O=C(OCC(=O)N1CCN(C(=O)c2ccco2)CC1)c1ccccc1Cc1ccccc1
The binding response (% of control) of the first is higher: 103% for the first, 82.8% for the second.

First: COc1cccc(OC)c1OCCN1CCN(C(=O)c2ccco2)CC1
Second: CCc1cccc(C)c1NC(=S)N(CCCN1CCN(C)CC1)Cc1cccs1
The binding response (% of control) of the first is lower: 101% for the first, 105% for the second.

First: CCC(C)N(C(=O)COC(=O)C1C(C(=O)OC)=C(C)NC(C)=C1C(=O)OC)C1CCS(=O)(=O)C1 (centres undefined)
Second: CCOC(=O)N1CCN(C(=O)COc2ccc(Cl)cc2C)CC1
The binding response (% of control) of the first is higher: 104% for the first, 97.8% for the second.

`COc1ccc(C2CC(c3ccccc3)Nc3ncnn32)cc1` (centres undefined) and `Clc1ccc(C2CC(c3cccs3)n3ncnc3N2)cc1Cl` (centres undefined) are the same in binding response (% of control): 103% for the first, 103% for the second.

Compared with `CC(=O)Nc1ccc(/C=N/Nc2ccc(C(=O)c3c(C)cc4ccccn34)cc2[N+](=O)[O-])cc1`, `COc1ccc(C(CC(=O)N2CCN(c3ccccc3)CC2)c2c(O)cc(OC)cc2OC)cc1` (centres undefined) is higher in binding response (% of control): 89.3% for the first, 99.5% for the second.

Going from `COC(C[C@H](O)CC(=O)COCc1ccccc1)OC` to `CC(C)=NN1C(=O)c2ccccc2NC1(C)C`, the binding response (% of control) rises from 110% to 120%.

Compared with `CCOC(=O)C1C(c2ccc(Cl)cc2)NC(=S)NC1(O)C(F)(F)F` (centres undefined), `Cc1ccc(Cl)cc1NC(=S)N(CCN(C)C)Cc1cccs1` is lower in binding response (% of control): 102% for the first, 99.5% for the second.

Going from `O=C(CCNc1n[nH]c(=O)[nH]c1=O)N/N=C\c1ccc(Br)cc1` to `NCCCCCC(=O)N/N=C/c1ccc2nccnc2c1`, the binding response (% of control) rises from 100% to 105%.

Going from `Nc1ccc(OCC(O)C[n+]2ccc(CCS(=O)(=O)[O-])cc2)cc1` (centres undefined) to `N#Cc1ccc(CSc2nnc3ccccn23)cc1`, the binding response (% of control) rises from 97.6% to 101%.

In the case of `COc1cc(C2/C(=C(\O)c3ccc4c(c3)CC(C)O4)C(=O)C(=O)N2Cc2ccco2)ccc1O` (centres undefined), the binding response (% of control) is reported as -10.7% (active).
With `Cn1c(=O)c2c(n(Cc3ccccc3)c1=O)NC(=O)C2CC(=O)N1CCc2ccccc2C1` (centres undefined) the binding response (% of control) was -1.02% (active).
`Cc1cc(C)n(CC(O)CN(c2ccccc2)S(=O)(=O)c2ccc3ccccc3c2)n1` (centres undefined) was tested, and the binding response (% of control) was -6.51% (active).
`C/C(=C/C(=O)N1CCN(C)CC1)C(=O)O` was tested, and the binding response (% of control) was 234% [activator] (active).
With `NC(=O)CSc1c[nH]c2ccccc12` the binding response (% of control) was 19.6% (active).
`Oc1ccc(N=Nc2nccs2)c(O)c1` was tested, and the binding response (% of control) was -16.2% (active).
In the case of `CC(=O)N1CC[n+]2c(-c3ccc([N+](=O)[O-])cc3)csc21`, the binding response (% of control) is reported as 12.8% (active).
With `Fc1cc(F)c2nc(Nc3nc4c(F)cccc4s3)sc2c1` the binding response (% of control) was 192% [activator] (active).
With `COc1cc(C(=O)Nc2cc(C(F)(F)F)ccc2N2CCOCC2)ccc1O` the binding response (% of control) was 9.57% (active).
In the case of `Cc1ccc(C)c(OCC(=O)N2CCN(C(=O)c3ccco3)CC2)c1`, the binding response (% of control) is reported as 24.4% (active).
`O=C(CN1CCCCC1)N1c2ccccc2Sc2ccc(C(F)(F)F)cc21` was tested, and the binding response (% of control) was -6.83% (active).
For `CCCn1c(C)cc(C(=O)COC(=O)c2c(C)nn(-c3ccccc3)c2C)c1C`, the binding response (% of control) was -33.9% (active).
With `FC(F)Oc1ccccc1C1CC(c2ccc(Br)s2)Nc2ncnn21` (centres undefined) the binding response (% of control) was 215% [activator] (active).
With `CCOC(=O)C1Sc2[nH]c(=O)sc2C(c2ccc(Cl)cc2)C1C(=O)OCC` (centres undefined) the binding response (% of control) was -39.2% (active).
With `Cc1ccccc1NC(=S)N(CCCN1CCOCC1)Cc1cccs1` the binding response (% of control) was 181% [activator] (active).
`CCCn1nnnc1NC(=O)COc1ccc(Cl)cc1C` was tested, and the binding response (% of control) was 2.27% (active).
